Test systems include SR leukemia; RPMI-8226 leukemia; OVCAR-8 ovarian; OVCAR-5 ovarian; OVCAR-4 ovarian; SK-OV-3 ovarian; IGROV1 ovarian; OVCAR-3 ovarian; HS 578T breast; NCI/ADR-RES ovarian; T-47D breast; BT-549 breast; MDA-MB-435 melanoma; SW-620 colon; MCF7 breast; HCT-116 colon; HCC-2998 colon; KM12 colon.
Common to all, as to test: NCI-60 one-dose screen, 48 h (100 = growth as untreated, 0 = no growth, -100 = all killed)
What all share (conditions): 10 µM unless noted

Compounds without any hit were thinned out: in the full panel of roughly 83,000, 20% have a hit.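 The endpoint reported here, percent growth, reads 100 for growth as untreated, 0 for no net growth and -100 for all cells dead.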 A number with no mark means an inactive call. Active and inactive are the calls of the source. Rule for the calls: active = growth percent below 10; inactive = the rest.

The values below come from PubChem BioAssay (NCI).

For the compound `CCN(C(=O)CN1CCN(c2cc3c(cc2F)c(=O)c(C(=O)O)cn3C2CC2)CC1)c1nc(-c2ccc(OC)cc2)cs1`, the growth with SR leukemia is 23.7%; in the assay with RPMI-8226 leukemia, 3.09% (active); in the assay with OVCAR-8 ovarian, 59.6%; with OVCAR-5 ovarian it was 92%; in the assay on OVCAR-4 ovarian, 37.2%; with SK-OV-3 ovarian it was 97.1%. Besides, the growth in the assay with IGROV1 ovarian was 67.4%; in the assay with OVCAR-3 ovarian it was 6.96% (active); in the assay on HS 578T breast, 81.8%; with NCI/ADR-RES ovarian, 59.3%; in the assay with T-47D breast, 78.7%; with BT-549 breast it was 73.1%. In addition, the growth in the assay with MDA-MB-435 melanoma is 53.2%; in the assay with SW-620 colon, 49%; in the assay with MCF7 breast it was 73.9%; in the assay with HCT-116 colon, 40%; in the assay with HCC-2998 colon, 85.4%; in the assay with KM12 colon, 52.9%.
As to `CN1CCN(Cc2ccc(NC(=O)c3cncc(C#Cc4c(N)ncc5ccc(C#N)cc45)c3)cc2C(F)(F)F)CC1`, the growth was -13% (active) in the assay on SR leukemia; -23% (active) in the assay with RPMI-8226 leukemia; -40% (active) with OVCAR-8 ovarian; -84.5% (active) in the assay with OVCAR-5 ovarian; -73.9% (active) in the assay on OVCAR-4 ovarian; 127% in the assay with SK-OV-3 ovarian. Moreover, the growth is -53.6% (active) with IGROV1 ovarian; 90.9% in the assay with OVCAR-3 ovarian; 50.8% in the assay on HS 578T breast; -30.5% (active) in the assay with NCI/ADR-RES ovarian; 65% with T-47D breast; 92.3% in the assay on BT-549 breast. Also, the growth in the assay with MDA-MB-435 melanoma is -93.8% (active); in the assay with SW-620 colon, -69.2% (active); in the assay on MCF7 breast, -69.7% (active); in the assay on HCT-116 colon it was -22% (active); with HCC-2998 colon it was 78.5%; with KM12 colon, -41.8% (active).
On to `COc1cc2c(cc1O)CCc1cc(O)cc(OC)c1-2`, for which the growth is 77.4% in the assay on SR leukemia; 75.5% with RPMI-8226 leukemia; 88.1% in the assay with OVCAR-8 ovarian; 109% in the assay on OVCAR-5 ovarian; 94.9% in the assay on OVCAR-4 ovarian; 96.9% in the assay with SK-OV-3 ovarian. For the same compound, the growth in the assay on IGROV1 ovarian is 105%; with OVCAR-3 ovarian, 95.6%; in the assay on HS 578T breast it was 83.3%; in the assay on NCI/ADR-RES ovarian it was 99%; with T-47D breast, 98%; in the assay on BT-549 breast it was 79.9%. Besides, the growth was 96.2% in the assay with MDA-MB-435 melanoma; 109% in the assay with SW-620 colon; 97.8% in the assay on MCF7 breast; 93.7% in the assay with HCT-116 colon; 110% with HCC-2998 colon; 97.4% in the assay on KM12 colon.
Turning to `CCN(CC)Cc1cc(Nc2c3ccccc3nc3cc(Cl)ccc23)ccc1O`, the growth was -37.1% (active) in the assay with SR leukemia; -21.1% (active) with RPMI-8226 leukemia; -60.1% (active) in the assay with OVCAR-8 ovarian; -15.3% (active) in the assay on OVCAR-5 ovarian; -97.8% (active) with OVCAR-4 ovarian; -2.76% (active) with SK-OV-3 ovarian. In addition, the growth in the assay with IGROV1 ovarian was 2.96% (active); in the assay with OVCAR-3 ovarian, -92.2% (active); in the assay on HS 578T breast, -30.9% (active); in the assay with NCI/ADR-RES ovarian, -38.5% (active); with T-47D breast, -68.2% (active); in the assay with BT-549 breast, -58% (active). The growth in the assay on MDA-MB-435 melanoma is -92.7% (active); in the assay on SW-620 colon it was -41% (active); in the assay on MCF7 breast, -60.7% (active); in the assay on HCT-116 colon, -43% (active); in the assay with HCC-2998 colon, -100% (active); in the assay on KM12 colon it was -30% (active).
As for `Cc1cc(Nc2nc(N3CCNCC3)nc3ccccc23)n[nH]1`, the growth is 92.6% in the assay with SR leukemia; 117% in the assay on RPMI-8226 leukemia; 115% in the assay with OVCAR-8 ovarian; 89.6% in the assay on OVCAR-5 ovarian; 96.2% in the assay with OVCAR-4 ovarian; 27% in the assay with SK-OV-3 ovarian. Moreover, the growth with IGROV1 ovarian was 85.1%; with OVCAR-3 ovarian, 100%; in the assay with HS 578T breast it was 65.2%; with NCI/ADR-RES ovarian, 107%; with T-47D breast, 93%; with BT-549 breast, 88.6%. Also, the growth is 73% with MDA-MB-435 melanoma; 103% in the assay on SW-620 colon; 87% with MCF7 breast; 80% with HCT-116 colon; 92.4% in the assay on HCC-2998 colon; 26.7% in the assay on KM12 colon.
In the case of `CCOC(=O)c1cnc2ccc(OC)cc2c1Nc1cccc(S(=O)(=O)NC)c1`, the growth in the assay on SR leukemia was 95.6%; with RPMI-8226 leukemia, 51.6%; in the assay with OVCAR-8 ovarian, 100%; in the assay with OVCAR-5 ovarian, 102%; in the assay with OVCAR-4 ovarian, 104%; with SK-OV-3 ovarian, 113%. Also, the growth is 113% in the assay with IGROV1 ovarian; 103% in the assay with OVCAR-3 ovarian; 52.3% in the assay on HS 578T breast; 90% in the assay on NCI/ADR-RES ovarian; 98% in the assay on T-47D breast; 80.1% in the assay on BT-549 breast. The growth in the assay on MDA-MB-435 melanoma is 103%; in the assay on SW-620 colon, 113%; in the assay on MCF7 breast, 80.9%; in the assay on HCT-116 colon, 96.7%; in the assay on HCC-2998 colon, 101%; in the assay on KM12 colon it was 96.1%.
As for `CC(=O)C1=C(O)C=C2Oc3c(C(=O)/C=C/c4c(Cl)cccc4Cl)c(O)c(C)c(O)c3[C@]2(C)C1=O`, the growth with SR leukemia is -31% (active); in the assay on RPMI-8226 leukemia it was -17.7% (active); with OVCAR-8 ovarian, -18.9% (active); in the assay with OVCAR-5 ovarian it was -3.17% (active); in the assay on OVCAR-4 ovarian, 7.41% (active); with SK-OV-3 ovarian, -30.9% (active). Moreover, the growth in the assay with IGROV1 ovarian was -8.78% (active); with OVCAR-3 ovarian, -30.6% (active); with HS 578T breast, -18.1% (active); in the assay with NCI/ADR-RES ovarian, -23.4% (active); in the assay with T-47D breast it was -20.2% (active); with BT-549 breast, -28.9% (active). In addition, the growth in the assay with MDA-MB-435 melanoma was -11.6% (active); with SW-620 colon it was 5.36% (active); in the assay with MCF7 breast, -11.2% (active); in the assay on HCT-116 colon it was -26.8% (active); with HCC-2998 colon, -59.6% (active); with KM12 colon, -12.1% (active).
As for `Clc1nc(Cl)c2c3c(sc2n1)CCCC3`, the growth in the assay on SR leukemia is -36.4% (active); in the assay with RPMI-8226 leukemia, 1.89% (active); with OVCAR-8 ovarian, 39.8%; in the assay with OVCAR-5 ovarian it was 96.5%; with OVCAR-4 ovarian, 44.1%; in the assay with SK-OV-3 ovarian, 107%. The growth in the assay on IGROV1 ovarian was 38.4%; in the assay with OVCAR-3 ovarian it was -35.9% (active); with HS 578T breast, 76.2%; in the assay on NCI/ADR-RES ovarian it was 99.7%; in the assay on T-47D breast, 38.4%; in the assay on BT-549 breast, 13.3%. Moreover, the growth in the assay on MDA-MB-435 melanoma was 49.3%; in the assay with SW-620 colon it was 34.3%; with MCF7 breast, 30.7%; in the assay with HCT-116 colon, 12.5%; with HCC-2998 colon, 97.6%; with KM12 colon, 74.2%.
On to `CCCCCCCCCCCCCCCC[N+]1(CC)CCCC1`, for which the growth was -39.9% (active) in the assay with SR leukemia; -54.7% (active) in the assay on RPMI-8226 leukemia; -42.5% (active) in the assay on OVCAR-8 ovarian; 0.586% (active) in the assay on OVCAR-5 ovarian; -4.99% (active) in the assay with OVCAR-4 ovarian; -25.1% (active) with SK-OV-3 ovarian. Also, the growth in the assay on IGROV1 ovarian is -76% (active); with OVCAR-3 ovarian, -52.5% (active); in the assay on HS 578T breast, -8.22% (active); with NCI/ADR-RES ovarian, 85.8%; in the assay with T-47D breast, 18.6%; with BT-549 breast, -25.8% (active). Further, the growth in the assay with MDA-MB-435 melanoma is -60.6% (active); in the assay with SW-620 colon it was -8.83% (active); in the assay with MCF7 breast, -18.2% (active); with HCT-116 colon, -46.4% (active); with HCC-2998 colon, -59.5% (active); in the assay with KM12 colon, -90.6% (active).
